In PubChem BioAssay AID1210 (NMMLSC, 2008) one finds inhibition data, which are given here for 21 compounds.

Activity calls are given as the source filed them.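 How the source made its calls: active means blocks over 70% of labeled estradiol binding at 10 µM, or over a set limit at 100 nM; inactive means the rest.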

In this assay the target is Estrogen receptor beta (Homo sapiens) (UniProt Q92731). Put plainly: ERbeta ligand binders by competition, primary screen, cell-based, Cos7 ERbeta-GFP, flow cytometry (AID 1210).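 Further: 0% = DMSO vehicle wells and 100% = complete loss of labeled estradiol signal.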 The conditions noted are these: fluorescent estrogen binding, stronger effect = higher value.
Sequence of Estrogen receptor beta (Homo sapiens) (Q92731 whole entry, looked up): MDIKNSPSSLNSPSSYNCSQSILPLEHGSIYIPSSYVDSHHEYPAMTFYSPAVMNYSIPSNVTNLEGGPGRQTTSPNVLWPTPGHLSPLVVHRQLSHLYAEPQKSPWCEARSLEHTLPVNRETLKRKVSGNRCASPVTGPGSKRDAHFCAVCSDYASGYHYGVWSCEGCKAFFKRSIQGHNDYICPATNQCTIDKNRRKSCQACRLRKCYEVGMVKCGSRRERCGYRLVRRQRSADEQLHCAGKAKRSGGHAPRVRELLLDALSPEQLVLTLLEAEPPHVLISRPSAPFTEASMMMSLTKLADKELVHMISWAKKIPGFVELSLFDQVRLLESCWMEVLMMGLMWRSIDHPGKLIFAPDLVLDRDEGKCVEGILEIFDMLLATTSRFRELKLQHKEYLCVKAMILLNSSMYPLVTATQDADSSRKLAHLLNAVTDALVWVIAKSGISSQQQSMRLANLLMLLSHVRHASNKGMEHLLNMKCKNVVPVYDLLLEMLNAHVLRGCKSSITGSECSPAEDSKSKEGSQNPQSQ
Setting [1] is: ligand binding inhibition, at 0.1 µM.

As for `COc1cc(NC(=O)c2cccs2)c(C(=O)OCC(=O)NC(=O)NCc2ccccc2)cc1OC`, the inhibition is 8% (inactive) (at 10 µM) and 17% under setting [1].

On to `O=C(Nc1ccc2nn(-c3ccccc3)nc2c1)c1ccc2c(c1)OCO2`, for which the inhibition is 27% (inactive) (at 10 µM) and 14% under setting [1].

On to `Cc1nnc(NC(=O)Cc2cccs2)s1`, for which the inhibition runs as follows: (at 10 µM) 4% (inactive); under setting [1], 22%.

For the compound `Cc1ccc(N=Cc2ccc(O)cc2O)cc1F`, the inhibition is 34% (inactive) (at 10 µM) and 15% under setting [1].

As to `CCC(=O)Oc1ccc(/C(CC)=C(\CC)c2ccc(OC(=O)CC)cc2)cc1`, the inhibition was 68% (active) (at 10 µM) and 80% under setting [1].

For `Cc1ccc(S(=O)(=O)Cc2ccc(C(=O)N3CCc4ccccc4C3)o2)cc1`, the inhibition is 43% (inactive) (at 10 µM) and 10% under setting [1].

With `NC(=S)n1[nH]c(-c2ccc([N+](=O)[O-])cc2)c(N=Nc2ccc(O)cc2)c1=O`, the inhibition is 35% (inactive) (at 10 µM) and 15% under setting [1].

With `COc1ccc(C2Nc3ccccc3C(=O)N2c2ccc(C)cc2)cc1Cn1cc([N+](=O)[O-])cn1` (configuration not stated), the inhibition (at 10 µM) is 20% (inactive) and the inhibition under setting [1] was found to be 2%.

As to `C=CCSC1=N/C(=C\C=C\c2ccco2)C(=O)S1`, the inhibition was 24% (inactive) (at 10 µM) and 1% under setting [1].

Consider `CCc1ccc2nc(NC(=O)c3ccc4c(=O)[nH]c(CN5CCOCC5)nc4c3)sc2c1`, for which the inhibition reads like this: (at 10 µM) 29% (inactive); under setting [1], 10%.

`COc1ccc(-c2nnc(SCC(=O)c3cc(C)n(Cc4cccs4)c3C)o2)cc1`: the inhibition runs as follows: (at 10 µM) 27% (inactive); under setting [1], 1%.

Turning to `COc1ccc(NC(=O)C(NC(=O)c2ccc(=O)[nH]c2)c2ccc(C)cc2)cc1` (configuration not stated), the inhibition was 52% (inactive) (at 10 µM) and 12% under setting [1].

On to `Oc1c(Cl)cc(Cl)cc1Sc1cc(Cl)cc(Cl)c1O`, for which the inhibition is 33% (inactive) (at 10 µM) and 22% under setting [1].

For `CCOc1cccc2cc(-c3cn4cc(C)ccc4n3)c(=O)oc12`, the inhibition (at 10 µM) was 27% (inactive) and the inhibition under setting [1] was determined as 16%.

For the compound `COc1cc(C(=O)Nc2nnc(-c3sccc3C)s2)cc(OC)c1OC`, the inhibition (at 10 µM) was 52% (inactive) and the inhibition under setting [1] was determined as 34%.

As for `CC1(N2CCOCC2)CC2(O)C(=[N+]1[O-])CCc1nonc12` (configuration not stated), the inhibition by setting is: (at 10 µM) 49% (inactive); under setting [1], 62%.

In the case of `O=C(Nc1ccc2oc(-c3ccc4ccccc4c3)nc2c1)c1cccs1`, the inhibition (at 10 µM) was 42% (inactive) and the inhibition under setting [1] was found to be 36%.

As for `CC(C)(C)OC(=O)N1CCN(c2ccc(NC(=O)Cn3nnc(-c4ccccc4)n3)cc2)CC1`, the inhibition is, setting by setting: (at 10 µM) 64% (inactive); under setting [1], 6%.

Take `COc1ccc(-c2nc3ccc([N+](=O)[O-])cc3o2)cc1`: the inhibition is, setting by setting: (at 10 µM) 36% (inactive); under setting [1], 12%.

As for `COc1ccc2nc3oc(C(=O)N4CCN(c5cccc(C(F)(F)F)c5)CC4)cc3cc2c1`, the inhibition (at 10 µM) was 24% (inactive) and the inhibition under setting [1] turned out to be 47%.

For `O=C(Cn1nnc(-c2ccc3c(c2)OCO3)n1)NCc1ccco1`, the inhibition runs as follows: (at 10 µM) 46% (inactive); under setting [1], 24%.
